# According to the supplement of paper PMC3334620:
# Over roughly 33,000 sequences, “E-score (-0.5 to 0.5)” has its median near -0.0034; the highest 2% begin near 0.25. Many of the other results were omitted from the sample, so the highest values are more common in it than they were.
# Target: T1, Yap3 (UniProt P38749)
# T1 sequence: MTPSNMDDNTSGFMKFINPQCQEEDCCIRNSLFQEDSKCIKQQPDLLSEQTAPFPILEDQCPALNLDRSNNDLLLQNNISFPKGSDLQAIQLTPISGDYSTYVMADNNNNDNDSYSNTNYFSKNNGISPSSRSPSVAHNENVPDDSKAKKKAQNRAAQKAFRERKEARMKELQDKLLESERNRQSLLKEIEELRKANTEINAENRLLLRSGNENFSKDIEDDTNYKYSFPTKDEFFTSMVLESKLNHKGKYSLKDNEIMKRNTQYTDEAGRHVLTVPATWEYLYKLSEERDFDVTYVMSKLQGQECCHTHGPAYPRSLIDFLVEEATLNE
# Assay: PBM E-score (8-mer binding enrichment) (E-score (-0.5 to 0.5)); higher = stronger / more preferred TF binding
# Settings: protein concentration: 100 nM; construct: GST-full length
# Experimental: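 Universal 'all 10-mer' protein binding microarrays (Agilent AMADID 015681) probed with GST-tagged S. cerevisiae TFs (full-length or DBD) made by in vitro transcription/translation (PURExpress), about 100-200 nM. Bound TF was detected with fluorescent anti-GST. Each ungapped 8-mer (which stands for itself and its reverse complement) is scored by the PBM enrichment score (E-score), a modified Wilcoxon-Mann-Whitney statistic from -0.5 to +0.5, computed with the Universal PBM Analysis Suite. Scale: above 0.35 generally sequence-specific binding.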
row,Sequence,PBM E-score
1,GGTTAATA,0.0683
2,AATAATAG,0.2
3,ACTAAGAT,0.255
4,AATAGATC,0.08
5,ATAACACA,0.273
6,CTTTATGC,0.109
7,CAACCGCA,0.00088
8,ACACTAAA,0.261
9,CAAATTAA,0.155
10,CGAGAGTA,0.0233
11,GATATTAA,0.212
12,TACCCAAA,0.0436
13,CTTGGTGC,-0.023
14,GTAAAGTA,0.251
15,ATATAGTA,0.264
16,ACGAACTC,0.0654
17,TAGGAGAA,-0.178
18,AAAAATTA,0.29
19,AAACGGAT,0.277
20,GATTTTAC,0.161
21,CCAGTGTC,-0.1
22,CCGAGCAA,-0.0253
23,CATTGTAA,0.172
24,GGAGTAAC,-0.103
25,ATTACTCG,0.23

row,Sequence,PBM E-score
1,CTACTAGC,0.097
2,AGTTGTGA,0.108
3,AGAATTAT,0.197
4,ATAAAAAT,0.199
5,ACATATAA,0.29
6,CCTCGCTC,0.0543
7,TCACAAAA,0.206
8,AAGTCGCG,0.146
9,AGTGGTAC,0.0484
10,GTATCCGA,-0.0824
11,GTAGACCA,-0.0918
12,TCCGGTCA,0.00023
13,ATAATACC,0.226
14,AAAATATT,0.318
15,CGCGTCGA,0.0342
16,CTGGTCTA,-0.0194
17,GAGCCTTA,-0.0398
18,CCTAATAC,0.122
19,GGACATAA,0.0711
20,AGTATAAC,-0.0565
21,CATTAATG,0.212
22,TCCTTCAA,0.026
23,AAAGGGCG,-0.0936
24,CGTCCTTC,0.0406
25,CAAGACAA,0.0625

row,Sequence,PBM E-score
1,CTAATGGA,-0.0109
2,CTTACGAC,0.0511
3,AGCTTGGC,-0.207
4,CAAGTTGG,0.106
5,GTCCATAA,-0.0433
6,ATATTCTA,0.175
7,GACAGCTA,-0.119
8,GCGCCCAC,-0.0948
9,GATTTTCA,0.175
10,ATATTTTA,0.273
11,CTCTCTAC,0.111
12,TCTATTAA,0.188
13,ATACTAGC,0.0285
14,ACGGAGGG,-0.139
15,AAATATTT,0.249
16,AAAAGGGG,-0.187
17,GTCAAGTA,-0.12
18,ACAATTAT,0.248
19,AGCTCTAG,-0.0862
20,TGAACAAA,0.248
21,AATAGTAC,0.0612
22,AATTTGCG,0.0563
23,CACAGGCA,0.0714
24,TAGAGCTA,-0.0728
25,CTCCAACA,0.141

row,Sequence,PBM E-score
1,CAGGTGCG,0.015
2,GTGTCGAA,-0.0549
3,AGAACACG,0.0921
4,CAAATATG,0.131
5,AAATTAGG,0.196
6,GAATTATA,0.237
7,GCGGAAAA,0.245
8,ATAATTCA,0.282
9,ATAAAAAG,0.261
10,ACAGACAC,-0.0498
11,AACATAAC,0.269
12,GTAATAAA,0.266
13,GATTAGTA,0.218
14,CAATTATC,0.273
15,CCTTACTC,0.183
16,GCTATATA,0.101
17,AAATTTAT,0.144
18,TGTATAAA,0.211
19,GTATATAA,0.217
20,AAGAGAGC,-0.218
21,GGTAATTA,0.221
22,AAATAATC,0.0637
23,AGGGAGTC,-0.235
24,TAGGTCAA,0.0932
25,AGAATTCT,0.124

row,Sequence,PBM E-score
1,TATTATAA,0.281
2,GAGAACAA,0.311
3,GTGACTGA,0.167
4,AGTTATTA,0.184
5,TAACACTA,0.245
6,AAAATACT,0.0626
7,ACGTCCTA,0.00661
8,CCTTATTA,0.33
9,ATAATCAT,0.344
10,AATGCAAC,0.104
11,AGAAAGCA,0.232
12,GTTACTAA,0.339
13,ATAGATTG,0.119
14,GGAAAGCA,0.018
15,AACGTAAA,0.2
16,CGAACTTA,0.0175
17,CGATGGCA,-0.145
18,GTCGACCA,-0.0665
19,ACTGTAAC,0.0996
20,AAATGTAA,0.227
21,AGCTGAAA,-0.101
22,TAGAGGCA,-0.0959
23,TTAAATAA,0.155
24,ACATGTAA,0.184
25,ATATCATA,0.271

row,Sequence,PBM E-score
1,AACGCGCG,0.265
2,CAAATCTC,0.0919
3,GTGCCGCA,-0.0486
4,ACGGAAAG,0.144
5,TGAGTCAA,0.0132
6,AAGGAGCG,0.00726
7,GTACATAA,0.135
8,GTGCAGCA,-0.204
9,CGGAGCTA,-0.142
10,AAAATAAG,0.271
11,CCATCGTA,0.0169
12,AAATTAGA,0.201
13,GCTACTAA,0.138
14,AGTTGTGC,0.0195
15,GGAATTAA,0.233
16,AATAAAAC,0.315
17,AGATCCTA,0.0833
18,CAAGCTAG,-0.0475
19,GATAACCA,0.161
20,CGGCATTA,0.21
21,AGTAATAA,0.254
22,AATTGGTA,0.158
23,AAAGTGCT,0.0686
24,CGTGGATA,-0.0137
25,GACAAGTA,-0.00588

row,Sequence,PBM E-score
1,AAACTAAT,0.272
2,CACATGTA,0.109
3,AATTTACG,0.239
4,GCAATTAC,0.102
5,GATCGACA,-0.00076
6,AAGTCTCA,-0.101
7,CACTGGAC,-0.0821
8,CGTTGAAC,-0.07
9,GTTAATTA,0.262
10,AATAAATA,0.315
11,ATCGACTC,-0.161
12,AATTAGTG,0.269
13,ATTTTACG,0.309
14,AAAATCAA,0.19
15,GATGTCCC,-0.134
16,TATAACAA,0.265
17,ACACATGT,0.0237
18,CGCAATAG,0.105
19,CTATTACA,0.163
20,CAGCACAC,-0.173
21,ATTATGAA,0.261
22,GGGCTGCA,-0.195
